# From the supplement of paper PMC4466140
# B1: unnamed (peptide)
# chain: YLTRPLPSTPNEDSR
# B2: unnamed (peptide)
# chain: PPPPPPPPPPLPQSL
# Key:
# Experiment in all cases: SPOT peptide array binding signal intensity (averaged, normalized) (arbitrary units (background-subtracted, floor 0; scale differs between SH3 domains)); higher = stronger binding of the SH3 domain to the peptide
# [1] = biological target: AgAbp1
# Outline: (§1)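 E. coli BL21(DE3) was used to express GST-fused SH3 domains from four yeast species, which were then purified on glutathione Sepharose. These were incubated at 10 μg/ml in TBS-based blocking buffer overnight at 4°C on cellulose membranes carrying synthetic 15-mer peptides, in which cysteines were replaced by serines. Binding signal is the replicate average of normalized, background-subtracted spot intensity, in arbitrary units that differ between domains.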
# [2] = biological target: AgBbc1
# Outline: as §1
# [3] = biological target: AgBem1-D1
# Outline: as §1
# [4] = biological target: AgBzz1-D1
# Outline: as §1
# [5] = biological target: AgBzz1-D2
# Outline: as §1
# [6] = biological target: AgCyk3
# Outline: as §1
# [7] = biological target: AgFus1
# Outline: as §1
# [8] = biological target: AgHof1
# Outline: as §1
# [9] = biological target: AgHse1
# Outline: as §1
# [10] = biological target: AgLsb1
# Outline: as §1
# [11] = biological target: AgLsb4
# Outline: as §1
# [12] = biological target: AgMyo5
# Outline: as §1
# [13] = biological target: AgNbp2
# Outline: as §1
# [14] = biological target: AgRvs167
# Outline: as §1
# [15] = biological target: AgSho1
# Outline: as §1
# [16] = biological target: AgSla1-D1-D2
# Outline: as §1
# [17] = biological target: AgSla1-D3
# Outline: as §1
# [18] = biological target: CaAbp1-D1
# Outline: as §1
# [19] = biological target: CaAbp1-D2
# Outline: as §1
# [20] = biological target: CaBbc1
# Outline: as §1
# [21] = biological target: CaBem1-D1
# Outline: as §1
# [22] = biological target: CaBzz1-D1
# Outline: as §1
# [23] = biological target: CaBzz1-D2
# Outline: as §1
# [24] = biological target: CaCyk3
# Outline: as §1
# [25] = biological target: CaFus1
# Outline: as §1
# [26] = biological target: CaHof1
# Outline: as §1
# [27] = biological target: CaHse1
# Outline: as §1
# [28] = biological target: CaLsb1
# Outline: as §1
# [29] = biological target: CaLsb4
# Outline: as §1
# [30] = biological target: CaMyo5
# Outline: as §1
# [31] = biological target: CaNbp2
# Outline: as §1
# [32] = biological target: CaRvs167
# Outline: as §1
# [33] = biological target: CaRvs167-3
# Outline: as §1
# [34] = biological target: CaSho1
# Outline: as §1
# [35] = biological target: CaSla1-D1-D2
# Outline: as §1
# [36] = biological target: CaSla1-D3
# Outline: as §1
# [37] = biological target: ScAbp1
# Outline: as §1
# [38] = biological target: ScBbc1
# Outline: as §1
# [39] = biological target: ScBem1-D1
# Outline: as §1
# [40] = biological target: ScBzz1-D1
# Outline: as §1
# [41] = biological target: ScBzz1-D2
# Outline: as §1
# [42] = biological target: ScCyk3
# Outline: as §1
# [43] = biological target: ScFus1
# Outline: as §1
# [44] = biological target: ScHof1
# Outline: as §1
# [45] = biological target: ScHse1
# Outline: as §1
# [46] = biological target: ScLsb1
# Outline: as §1
# [47] = biological target: ScLsb2
# Outline: as §1
# [48] = biological target: ScLsb3
# Outline: as §1
# [49] = biological target: ScLsb4
# Outline: as §1
# [50] = biological target: ScMyo3
# Outline: as §1
# [51] = biological target: ScMyo5
# Outline: as §1
# [52] = biological target: ScNbp2
# Outline: as §1
# [53] = biological target: ScPex13
# Outline: as §1
# [54] = biological target: ScRvs167
# Outline: as §1
# [55] = biological target: ScSho1
# Outline: as §1
# [56] = biological target: ScSla1-D1-D2
# Outline: as §1
# [57] = biological target: ScSla1-D3
# Outline: as §1
# [58] = biological target: SpAbp1-D1
# Outline: as §1
# [59] = biological target: SpBbc1
# Outline: as §1
# [60] = biological target: SpBzz1-D1
# Outline: as §1
# [61] = biological target: SpBzz1-D2
# Outline: as §1
# [62] = biological target: SpCyk3
# Outline: as §1
# [63] = biological target: SpHof1
# Outline: as §1
# [64] = biological target: SpHof1-2
# Outline: as §1
# [65] = biological target: SpHof1-3
# Outline: as §1
# [66] = biological target: SpHse1
# Outline: as §1
# [67] = biological target: SpLsb1
# Outline: as §1
# [68] = biological target: SpLsb4
# Outline: as §1
# [69] = biological target: SpMyo1
# Outline: as §1
# [70] = biological target: SpNbp2
# Outline: as §1
# [71] = biological target: SpPex13
# Outline: as §1
# [72] = biological target: SpRvs167
# Outline: as §1
# [73] = biological target: SpSla1-D1-D2
# Outline: as §1
# [74] = biological target: SpSla1-D3
# Outline: as §1
binder,measurement,setting,value
B1,SPOT peptide array binding signal intensity,[1],7
same,SPOT peptide array binding signal intensity,[2],39.5
same,SPOT peptide array binding signal intensity,[3],≤ 0
same,SPOT peptide array binding signal intensity,[4],17.5
same,SPOT peptide array binding signal intensity,[5],≤ 0
same,SPOT peptide array binding signal intensity,[6],42
same,SPOT peptide array binding signal intensity,[7],≤ 0
same,SPOT peptide array binding signal intensity,[8],13.2
same,SPOT peptide array binding signal intensity,[9],≤ 0
same,SPOT peptide array binding signal intensity,[10],96
same,SPOT peptide array binding signal intensity,[11],853
same,SPOT peptide array binding signal intensity,[12],2.25
same,SPOT peptide array binding signal intensity,[13],≤ 0
same,SPOT peptide array binding signal intensity,[14],404
same,SPOT peptide array binding signal intensity,[15],1790
same,SPOT peptide array binding signal intensity,[16],1
same,SPOT peptide array binding signal intensity,[17],≤ 0
same,SPOT peptide array binding signal intensity,[18],11
same,SPOT peptide array binding signal intensity,[19],7
same,SPOT peptide array binding signal intensity,[20],134
same,SPOT peptide array binding signal intensity,[21],≤ 0
same,SPOT peptide array binding signal intensity,[22],42
same,SPOT peptide array binding signal intensity,[23],12.5
same,SPOT peptide array binding signal intensity,[24],8
same,SPOT peptide array binding signal intensity,[25],≤ 0
same,SPOT peptide array binding signal intensity,[26],69.8
same,SPOT peptide array binding signal intensity,[27],28.5
same,SPOT peptide array binding signal intensity,[28],≤ 0
same,SPOT peptide array binding signal intensity,[29],406
same,SPOT peptide array binding signal intensity,[30],≤ 0
same,SPOT peptide array binding signal intensity,[31],≤ 0
same,SPOT peptide array binding signal intensity,[32],144
same,SPOT peptide array binding signal intensity,[33],≤ 0
same,SPOT peptide array binding signal intensity,[34],1020
same,SPOT peptide array binding signal intensity,[35],≤ 0
same,SPOT peptide array binding signal intensity,[36],≤ 0
same,SPOT peptide array binding signal intensity,[37],3.5
same,SPOT peptide array binding signal intensity,[38],5
same,SPOT peptide array binding signal intensity,[39],≤ 0
same,SPOT peptide array binding signal intensity,[40],6.5
same,SPOT peptide array binding signal intensity,[41],14
same,SPOT peptide array binding signal intensity,[42],≤ 0
same,SPOT peptide array binding signal intensity,[43],≤ 0
same,SPOT peptide array binding signal intensity,[44],9.5
same,SPOT peptide array binding signal intensity,[45],≤ 0
same,SPOT peptide array binding signal intensity,[46],20
same,SPOT peptide array binding signal intensity,[47],2.5
same,SPOT peptide array binding signal intensity,[48],3260
same,SPOT peptide array binding signal intensity,[49],706
same,SPOT peptide array binding signal intensity,[50],3
same,SPOT peptide array binding signal intensity,[51],≤ 0
same,SPOT peptide array binding signal intensity,[52],≤ 0
same,SPOT peptide array binding signal intensity,[53],992
same,SPOT peptide array binding signal intensity,[54],417
same,SPOT peptide array binding signal intensity,[55],3780
same,SPOT peptide array binding signal intensity,[56],17.5
same,SPOT peptide array binding signal intensity,[57],1
same,SPOT peptide array binding signal intensity,[58],≤ 0
same,SPOT peptide array binding signal intensity,[59],≤ 0
same,SPOT peptide array binding signal intensity,[60],74.5
same,SPOT peptide array binding signal intensity,[61],≤ 0
same,SPOT peptide array binding signal intensity,[62],150
same,SPOT peptide array binding signal intensity,[63],2260
same,SPOT peptide array binding signal intensity,[64],1610
same,SPOT peptide array binding signal intensity,[65],776
same,SPOT peptide array binding signal intensity,[66],1.75
same,SPOT peptide array binding signal intensity,[67],1
same,SPOT peptide array binding signal intensity,[68],2190
same,SPOT peptide array binding signal intensity,[69],60.2
same,SPOT peptide array binding signal intensity,[70],≤ 0
same,SPOT peptide array binding signal intensity,[71],1.5
same,SPOT peptide array binding signal intensity,[72],777
same,SPOT peptide array binding signal intensity,[73],9
same,SPOT peptide array binding signal intensity,[74],≤ 0
B2,SPOT peptide array binding signal intensity,[1],6.5
same,SPOT peptide array binding signal intensity,[2],≤ 0
same,SPOT peptide array binding signal intensity,[3],≤ 0
same,SPOT peptide array binding signal intensity,[4],23.5
same,SPOT peptide array binding signal intensity,[5],≤ 0
same,SPOT peptide array binding signal intensity,[6],1
same,SPOT peptide array binding signal intensity,[7],≤ 0
same,SPOT peptide array binding signal intensity,[8],366
same,SPOT peptide array binding signal intensity,[9],18
same,SPOT peptide array binding signal intensity,[10],≤ 0
same,SPOT peptide array binding signal intensity,[11],≤ 0
same,SPOT peptide array binding signal intensity,[12],561
same,SPOT peptide array binding signal intensity,[13],33
same,SPOT peptide array binding signal intensity,[14],≤ 0
same,SPOT peptide array binding signal intensity,[15],3
same,SPOT peptide array binding signal intensity,[16],1
same,SPOT peptide array binding signal intensity,[17],1.5
same,SPOT peptide array binding signal intensity,[18],29.5
same,SPOT peptide array binding signal intensity,[19],≤ 0
same,SPOT peptide array binding signal intensity,[20],≤ 0
same,SPOT peptide array binding signal intensity,[21],5
same,SPOT peptide array binding signal intensity,[22],2040
same,SPOT peptide array binding signal intensity,[23],268
same,SPOT peptide array binding signal intensity,[24],1
same,SPOT peptide array binding signal intensity,[25],23
same,SPOT peptide array binding signal intensity,[26],0.75
same,SPOT peptide array binding signal intensity,[27],2.25
same,SPOT peptide array binding signal intensity,[28],0.5
same,SPOT peptide array binding signal intensity,[29],≤ 0
same,SPOT peptide array binding signal intensity,[30],156
